# Source: the supplement of paper PMC13380429
# What was measured:
# [1] = test system: Vero E6 infected with SARS-CoV-2; assay: morphology score (similarity to uninfected cells); higher = more like uninfected cells; details: 24 h
# [2] = test system: Vero E6 infected with SARS-CoV-2; assay: SARS-CoV-2 infection rate relative to infected DMSO; higher = more infection, active = 60 or less; details: 24 h
SMILES,morphology score [1],SARS-CoV-2 infection rate [2]
COc1cc2c(cc1OC)-c1c/c(=N\c3c(C)cc(C)cc3C)n(C)c(=O)n1CC2 [trequinsin] (10 µM),0.541,87.5% (inactive)
O=C(Cc1ccc(Cl)c(Cl)c1)N1CCCC[C@@H]1CN1CCCC1 (10 µM),0.168,91.5% (inactive)
Cc1nccc2[nH]c(=O)ccc12 [medorinone] (10 µM),0.145,96.5% (inactive)
C[C@]12Cc3c[nH]nc3C[C@@H]1CC[C@@H]1[C@@H]2CC[C@@]2(C)[C@H]1CC[C@]2(C)O [stanozolol] (10 µM),-0.305,110% (inactive)
COc1cccc(N2CCN(C3=Nc4c(F)cccc4[C@H](CC(=O)O)N3c3cc(C(F)(F)F)ccc3OC)CC2)c1 [letermovir] (10 µM),-0.0548,109% (inactive)
CC(C(=O)O)c1ccc(N2Cc3ccccc3C2=O)cc1 (configuration not stated) [indoprofen] (10 µM),-0.106,110% (inactive)
O=C(O)CN1C(=O)c2cccc3cccc(c23)C1=O [alrestatin] (10 µM),0.0519,106% (inactive)
CN1CCN(c2cc3c(cc2F)c(=O)c(C(=O)O)cn3-c2ccc(F)cc2)CC1 [difloxacin] (10 µM),-0.0785,99.5% (inactive)
COCCOC(=O)C1=C(C)NC(C)=C(C(=O)OC(C)C)C1c1cccc([N+](=O)[O-])c1 (configuration not stated) [nimodipine] (10 µM),0.14,92% (inactive)
NC(=O)c1nc(F)cnc1O [favipiravir] (10 µM),0.0924,104% (inactive)
CN(C)CC(=O)Nc1ccc2[nH]c(=O)c3ccccc3c2c1 (10 µM),0.202,92.5% (inactive)
